GDH-TPI counter: counter-screen for M. tuberculosis FBA inhibitors: GDH-TPI coupled enzymes; inhibition, % at 4.8 µM; GDH-TPI coupled enzyme counterscreen, NADH absorbance; AID 588335; hit rate 1.2% among 360,000;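 note: 0% = DMSO wells and 100% = wells lacking the enzyme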
VHR inh abs: inhibitors of human VHR1 phosphatase (DUSP3). hit rate 0.52% among 290,000. inhibition, % at 13.3 µM. P51452. AID 1654. recombinant VHR phosphatase, pNPP absorbance; in the data active = inhibition above about 50%
Target sequence (P51452 whole entry, looked up): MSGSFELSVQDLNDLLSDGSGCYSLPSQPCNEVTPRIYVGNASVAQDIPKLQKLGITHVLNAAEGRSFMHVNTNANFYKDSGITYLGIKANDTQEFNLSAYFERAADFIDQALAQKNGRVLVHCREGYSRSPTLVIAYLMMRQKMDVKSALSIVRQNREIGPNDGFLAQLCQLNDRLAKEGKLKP
SARS 3CLpro inh: SARS-CoV 3CLpro protease inhibition; inhibition, % at 6 µM; hit rate 0.14% among 290,000; AID 1706; recombinant SARS-CoV 3CLpro, quenched FRET peptide cleavage; in the data active = inhibition above about 12%
Mtb FBA inh: Mtb fructose-bisphosphate aldolase inhibition | inhibition, % at 1 µM | purified M. tuberculosis FBA, fluorescence read-out | hit rate 2.3% among 360,000 | P9WQA3; in the data active = inhibition above about 27%;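 note: 0% = vehicle and 100% = reference inhibitor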
Target sequence (P9WQA3 whole entry, looked up): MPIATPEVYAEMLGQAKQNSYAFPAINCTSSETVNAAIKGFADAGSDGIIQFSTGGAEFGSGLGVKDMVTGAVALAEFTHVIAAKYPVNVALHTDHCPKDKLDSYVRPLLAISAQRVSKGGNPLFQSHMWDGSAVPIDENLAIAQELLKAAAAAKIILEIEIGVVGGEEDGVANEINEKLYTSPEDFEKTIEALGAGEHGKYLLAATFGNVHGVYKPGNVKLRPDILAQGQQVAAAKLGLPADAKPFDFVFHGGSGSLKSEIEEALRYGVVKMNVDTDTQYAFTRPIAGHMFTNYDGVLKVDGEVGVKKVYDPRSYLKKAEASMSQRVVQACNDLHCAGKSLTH
CCHFV vOTU inh: CCHFV vOTU protease inhibition; Pep-AMC fluorescence; inhibition, % at 11.5 µM; hit rate 0.55% among 370,000; note: 0% = vehicle wells with enzyme and 100% = no enzyme wells
RecA splice inh: blocks M. tuberculosis RecA intein splicing | cell-free RecA intein splicing, fluorescence | inhibition, % (test concentration not listed) | hit rate 0.75% among 290,000 | AID 2221; in the data active = inhibition above about 30%;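 note: 0% = vehicle wells and 100% = reference inhibitor control wells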
Starred values were filed as active, the others as inactive; i = inactive; x = no result given; + = active, no number. A selection: hits, their analogues and other compounds. The true share with any hit is near 4.7%. Cut-off read from the data, not from the text of the source, unless noted: active = inhibition above about 30%; inactive = the rest.

SMILES | GDH-TPI counter | VHR inh abs | SARS 3CLpro inh | Mtb FBA inh | CCHFV vOTU inh | RecA splice inh
COC(=O)C1=C(C)N(C)C(=NCc2ccc(C(F)(F)F)cc2)NC1c1cccc(Cl)c1 (stereo unspecified) | x | x | x | x | 20.5 | x
COC(=O)c1[nH]c2ccccc2c1NC(=O)CN1CCCCCC1 | 4.3 | -17.2 | -1.0 | 4.7 | 1.0 | -0.6
CC1CC(C)(C)CC2(C1)NC(=O)N(CC(=O)Nc1cc([N+](=O)[O-])ccc1F)C2=O (stereo unspecified) | -1.0 | x | x | -2.7 | 18.1 | x
CN1c2ccccc2Sc2cc(N)ccc21 | 8.6 | 55.0* | 4.4 | 0.8 | 12.5 | -2.5
O=C(CN1C(=O)S/C(=C\C=C\c2ccccc2)C1=O)Nc1ccc(O)cc1 | 33.3* | 11.9 | 2.6 | -0.4 | 9.2 | 3.9
O=C(CCCN1C(=O)/C(=C\c2ccccc2)SC1=S)Nc1ccc(O)cc1 | 17.7 | -9.2 | 3.9 | 1.8 | 15.8 | 32.4*
COCCn1c(=S)[nH]c2cc(C(=O)N(CCO)Cc3ccccc3)ccc2c1=O | 5.2 | -3.6 | -1.8 | -0.3 | 8.9 | -0.1
O=C1NC(Cc2ccccc2)c2nc3ccccc3c(=O)n2-c2cc(Cl)ccc21 (stereo unspecified) | x | x | x | x | 14.3 | x
CCOC(=O)C1CCCN(C(=O)c2cc(C)oc2C)CC1 (stereo unspecified) | 3.5 | x | x | 0.3 | -3.6 | x
COc1cccc(-c2cc3c(=O)n(-c4ccccc4)c(=S)[nH]c3s2)c1 | 38.2* | -5.9 | 2.0 | 4.0 | 9.0 | -0.2
COc1ccc(CNCc2c(O)c(Cl)cc3c(C)c(C)c(=O)oc23)c(OC)c1 | 18.0 | -11.9 | -2.9 | + | -371.2 | -394.0
O=C(OCC(=O)N1CCN(C(=O)COC(=O)c2ccccc2NCCO)CC1)c1ccccc1NCCO | 8.0 | x | x | 161.7* | -173.4 | x
O=C(Nc1ccccc1-c1nc2ccccc2[nH]1)c1ccc(S(=O)(=O)N2CCCCC2)cc1 | 12.7 | 50.3* | -1.2 | 4.9 | -11.6 | 0.1
Cc1cccc(NC(=O)CCC2CCN(C(=O)c3ccc(C)s3)CC2)c1 | -2.3 | 59.8* | 1.4 | 0.6 | -6.3 | 2.2
CC(=O)c1sc(Nc2cccc3ccccc23)nc1C | 26.5 | x | x | 1.2 | 7.8 | 2.1
CC1(C)Oc2c(ccc(O)c2CN2CCOCC2)C2=C1CCCC2 | 6.0 | x | x | -0.1 | -5.9 | x
O=S(=O)(c1ccc(-c2cn3ccccc3n2)cc1)N1CCOCC1 | -6.4 | 31.5 | -3.7 | + | -127.6 | 2.4
Cc1cc(=O)[nH]c(N/N=C/c2cc(C)n(-c3ccccc3)c2C)n1 | 42.6* | 5.0 | 3.4 | -1.1 | -6.9 | 0.3
Nc1nonc1-c1nc2ccccc2n1CC(=O)O | 9.9 | 10.8 | -4.8 | -1.4 | -9.9 | 1.9
CCCCN(C(=O)CSCC(=O)Nc1ccc(OC)cc1)c1c(N)n(Cc2ccccc2)c(=O)[nH]c1=O | 5.6 | x | x | -0.4 | 10.2 | -0.9
CCOC(=O)c1cc2c(nc1N)CCCC2 | 16.8 | 5.0 | 4.6 | 139.2* | -97.6 | -1.6
CCc1cc(=O)oc2cc(OCC(=O)NC3CC(C)(C)NC(C)(C)C3)ccc12 | 12.9 | 12.5 | 0.8 | 21.6 | 1.3 | -2.5
CC(C)Cn1c(N)c(C(=O)COC(=O)CC23CC4CC(CC(C4)C2)C3)c(=O)n(C)c1=O | 8.7 | 5.7 | -0.1 | -1.7 | 1.8 | 7.7
Brc1ccc(/C=N/n2cnnc2)s1 | 12.1 | 21.3 | -0.5 | -0.8 | 6.6 | -2.0
CC1CCC(C(C)C)C(=O)/C1=C/c1ccc(N)cc1 (stereo unspecified) | 36.4* | 6.2 | 7.2 | -0.4 | 16.6 | -0.6
SMILES | GDH-TPI counter | VHR inh abs | SARS 3CLpro inh | Mtb FBA inh | CCHFV vOTU inh | RecA splice inh
O=C1CCCC2=C1C(c1cccnc1)Nc1ccccc1N2 (stereo unspecified) | 30.8* | 28.6 | -4.0 | -13.5 | -3.9 | 3.2
Cc1cc(C)cc(C(=O)N(Cc2ccco2)c2c(N)n(Cc3ccccc3)c(=O)[nH]c2=O)c1 | -3.2 | x | x | 2.2 | -3.8 | x
CCN(C(=O)COC(=O)c1ccccc1NCCO)c1cccc2ccccc12 | 4.1 | x | x | 113.6* | -131.9 | -2.8
N#Cc1ccc(CN(Nc2ccccc2)c2ccccc2)cc1 | 6.2 | x | x | 3.4 | 20.3 | x
O=C(N/N=C/c1ccco1)c1ccccn1 | 35.0* | 17.7 | 4.0 | 0.8 | 17.4 | -0.3
CNC(=S)N/N=C/c1ccc(C(C)C)cc1 | 19.0 | x | -0.3 | 1.2 | 5.5 | 0.7
COC(=O)C(=N/Nc1ccccc1C(=O)OC)/C(C)=N/O | 44.2* | 8.7 | 1.4 | -3.9 | 14.8 | 1.0
CCOC(=O)N1C2c3ccccc3C(c3ccccc32)N1C(=O)OCC | 3.5 | x | x | -0.6 | -0.3 | x
Cc1ccccc1-n1c(O)c(/C=N/NC(=O)c2ccccc2O)c(=O)[nH]c1=S | 31.1* | 34.9 | -0.6 | 4.8 | 7.5 | 9.3
O=C1c2ccccc2C(=O)c2c1ccc1c(=O)n(C3CCCCC3)[nH]c21 | 24.1 | 13.6 | 1.5 | -0.2 | -6.6 | 9.0
O=C(N/N=C/c1ccc(-c2cccc(C(F)(F)F)c2)o1)c1cccc(F)c1 | 44.0* | 7.2 | 3.1 | 2.6 | -5.2 | -60.6
Cc1nc(COC(=O)c2ccc(CO)cc2)cs1 | 4.9 | 32.0 | -1.4 | 1.6 | -3.7 | x
O=C(O)c1cccc(NC2=C(Cl)C(=O)c3ccccc3C2=O)c1 | 10.9 | 14.7 | 5.2 | -5.9 | 25.8 | x
COc1cc2c(cc1OC)C(c1c(Cl)cccc1Cl)=NCC2 | x | x | x | -0.5 | 10.7 | x
Cc1c(-c2ccccc2)[n+](=O)c(-c2ccc(Cl)cc2)c(C)n1[O-] | 15.5 | 36.1 | 3.7 | 1.4 | -8.1 | 2.4
Cc1ccc(S(=O)(=O)c2c(N)n(-c3ccccc3)c3nc4ccccc4nc23)cc1 | 14.2 | 7.4 | 6.1 | 128.5* | -57.3 | -5.8
CN(C)Cc1c(O)ccc2cc(-c3nc4ccccc4n3C)c(=O)oc12 | -7.4 | 20.7 | -7.6 | + | -349.9 | i
COc1cccc(CNC(=O)[C@H]2CCCN2C(=O)[C@H]2CCCN2C(=O)c2ccc(F)c(C(F)(F)F)c2)c1 | x | x | x | x | -8.3 | x
CCOC(=O)c1ccc([N+](=O)[O-])c(CS(=O)(=O)c2ccc(Cl)cc2)c1 | -0.7 | x | 2.3 | 1.3 | -6.8 | 0.5
O=C(O)c1ccc(-c2nc(-c3ccccc3)c(-c3ccccc3)[nH]2)cc1 | 29.7 | 2.3 | -1.9 | + | -343.3 | 5.0
O=C(CCl)N1N=C(c2ccco2)CC1c1ccco1 (stereo unspecified) | 12.7 | 31.7 | 11.1 | -2.1 | 9.8 | 53.9*
COc1ccc(-c2nc(C#N)c(NC(C)C)o2)cc1 | 5.7 | 17.4 | -4.8 | 190.2* | -52.9 | 1.0
COC(=O)c1cc2c(c3c4cc(F)ccc4n(S(=O)(=O)c4ccc(OC)cc4)c13)C(=O)N(Cc1ccccc1OC)C2 | x | x | x | x | -6.8 | x
COc1ccc(CC(N)c2csc(NC(=O)Nc3ccccc3-c3ccccc3)n2)cc1 (stereo unspecified) | -5.8 | x | x | 3.0 | 3.7 | x
CCOC(=O)C1=C(C)OC(N)=C(C#N)C1c1ccc(C)o1 (stereo unspecified) | 15.1 | 36.8 | -1.0 | -3.1 | -9.9 | -4.6
Cc1noc(NS(=O)(=O)c2ccc(N/C=C/C(=O)c3cccnc3)cc2)c1C | 33.9* | 11.9 | 0.2 | -0.2 | 3.5 | 0.1
COc1cc(/C=C/C(=O)OCC(=O)NC2CCCCCCC2)ccc1O | 33.0* | x | x | 5.6 | 6.7 | x
Cc1cc(C(=O)c2ccc(Cl)cc2)c(NC(=O)CCl)s1 | 5.0 | 4.1 | 6.3 | 0.9 | 16.0 | 33.5*

Bioassay records as filed in PubChem BioAssay.
